Source: the supplement of paper PMC11732987, “Enantioselective OTUD7B fragment discovery through chemoproteomics screening and high-throughput optimisation” (Communications Chemistry, 2025)

Legend:
Assay in all cases: log2 ratio of Biotin-Ahx-Ub-VS probe labelling (fragment/DMSO); higher = less target engagement (more negative = stronger competition), active = hit call of the paper (q ≤ 0.05, log2 ratio ≤ -1)
Details in all cases: compound concentration: 200 uM; treatment time: 3 h
[1] = target: T1, USP42 (UniProt Q9H9J4)
T1 sequence (whole entry): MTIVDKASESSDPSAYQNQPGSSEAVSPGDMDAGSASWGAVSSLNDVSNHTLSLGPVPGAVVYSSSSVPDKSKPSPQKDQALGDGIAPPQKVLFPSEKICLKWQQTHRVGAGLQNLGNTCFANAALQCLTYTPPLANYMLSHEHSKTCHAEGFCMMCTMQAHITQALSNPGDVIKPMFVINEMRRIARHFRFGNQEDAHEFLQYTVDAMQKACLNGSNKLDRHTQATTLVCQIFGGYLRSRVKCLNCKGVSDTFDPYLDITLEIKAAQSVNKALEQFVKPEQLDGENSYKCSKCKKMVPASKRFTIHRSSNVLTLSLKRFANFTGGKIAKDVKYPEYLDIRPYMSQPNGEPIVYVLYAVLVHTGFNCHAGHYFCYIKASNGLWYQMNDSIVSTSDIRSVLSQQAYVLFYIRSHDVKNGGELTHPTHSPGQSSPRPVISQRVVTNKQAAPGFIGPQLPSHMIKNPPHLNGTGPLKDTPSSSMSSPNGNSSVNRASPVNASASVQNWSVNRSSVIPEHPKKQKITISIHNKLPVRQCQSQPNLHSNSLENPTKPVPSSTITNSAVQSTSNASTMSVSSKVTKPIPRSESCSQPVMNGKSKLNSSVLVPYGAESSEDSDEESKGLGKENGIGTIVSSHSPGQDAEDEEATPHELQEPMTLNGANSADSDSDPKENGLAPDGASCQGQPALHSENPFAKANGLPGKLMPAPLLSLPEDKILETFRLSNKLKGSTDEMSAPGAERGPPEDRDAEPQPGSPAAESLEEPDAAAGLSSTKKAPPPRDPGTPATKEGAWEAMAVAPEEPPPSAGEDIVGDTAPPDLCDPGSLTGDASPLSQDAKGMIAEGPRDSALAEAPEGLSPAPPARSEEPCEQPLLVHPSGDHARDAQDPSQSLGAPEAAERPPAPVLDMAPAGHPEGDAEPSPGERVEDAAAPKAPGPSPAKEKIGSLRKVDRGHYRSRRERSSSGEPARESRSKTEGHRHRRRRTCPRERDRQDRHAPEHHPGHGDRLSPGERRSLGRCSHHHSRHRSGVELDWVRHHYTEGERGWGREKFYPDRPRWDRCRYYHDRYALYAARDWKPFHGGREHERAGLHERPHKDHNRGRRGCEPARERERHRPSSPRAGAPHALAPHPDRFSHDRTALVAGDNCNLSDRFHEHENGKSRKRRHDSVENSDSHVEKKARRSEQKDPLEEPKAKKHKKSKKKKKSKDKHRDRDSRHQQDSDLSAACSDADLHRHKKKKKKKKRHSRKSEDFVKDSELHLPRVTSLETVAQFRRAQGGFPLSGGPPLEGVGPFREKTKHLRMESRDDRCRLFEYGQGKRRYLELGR
Method in brief: (§1)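 Labelling with Biotin-Ahx-Ub-VS (0.5 µM final, 1 h) followed a 3 h triplicate treatment of HEK293T lysate (495 µg per sample, Tris/CHAPS/IGEPAL buffer with protease inhibitors) with fragment at 200 µM or vehicle. Labelled DUBs were NeutrAvidin-enriched, digested with LysC and trypsin, and run by diaPASEF LC-MS/MS. The values, average log2 fragment/vehicle ratios by unpaired t-test, come from global-median-normalised Spectronaut label-free quantities. Proteins with ≥2 unique peptides were used.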

[2] = target: USP46 (UniProt P62068)
Method in brief: as §1

[3] = target: T2, USP47 (UniProt Q96K76)
T2 sequence (whole entry): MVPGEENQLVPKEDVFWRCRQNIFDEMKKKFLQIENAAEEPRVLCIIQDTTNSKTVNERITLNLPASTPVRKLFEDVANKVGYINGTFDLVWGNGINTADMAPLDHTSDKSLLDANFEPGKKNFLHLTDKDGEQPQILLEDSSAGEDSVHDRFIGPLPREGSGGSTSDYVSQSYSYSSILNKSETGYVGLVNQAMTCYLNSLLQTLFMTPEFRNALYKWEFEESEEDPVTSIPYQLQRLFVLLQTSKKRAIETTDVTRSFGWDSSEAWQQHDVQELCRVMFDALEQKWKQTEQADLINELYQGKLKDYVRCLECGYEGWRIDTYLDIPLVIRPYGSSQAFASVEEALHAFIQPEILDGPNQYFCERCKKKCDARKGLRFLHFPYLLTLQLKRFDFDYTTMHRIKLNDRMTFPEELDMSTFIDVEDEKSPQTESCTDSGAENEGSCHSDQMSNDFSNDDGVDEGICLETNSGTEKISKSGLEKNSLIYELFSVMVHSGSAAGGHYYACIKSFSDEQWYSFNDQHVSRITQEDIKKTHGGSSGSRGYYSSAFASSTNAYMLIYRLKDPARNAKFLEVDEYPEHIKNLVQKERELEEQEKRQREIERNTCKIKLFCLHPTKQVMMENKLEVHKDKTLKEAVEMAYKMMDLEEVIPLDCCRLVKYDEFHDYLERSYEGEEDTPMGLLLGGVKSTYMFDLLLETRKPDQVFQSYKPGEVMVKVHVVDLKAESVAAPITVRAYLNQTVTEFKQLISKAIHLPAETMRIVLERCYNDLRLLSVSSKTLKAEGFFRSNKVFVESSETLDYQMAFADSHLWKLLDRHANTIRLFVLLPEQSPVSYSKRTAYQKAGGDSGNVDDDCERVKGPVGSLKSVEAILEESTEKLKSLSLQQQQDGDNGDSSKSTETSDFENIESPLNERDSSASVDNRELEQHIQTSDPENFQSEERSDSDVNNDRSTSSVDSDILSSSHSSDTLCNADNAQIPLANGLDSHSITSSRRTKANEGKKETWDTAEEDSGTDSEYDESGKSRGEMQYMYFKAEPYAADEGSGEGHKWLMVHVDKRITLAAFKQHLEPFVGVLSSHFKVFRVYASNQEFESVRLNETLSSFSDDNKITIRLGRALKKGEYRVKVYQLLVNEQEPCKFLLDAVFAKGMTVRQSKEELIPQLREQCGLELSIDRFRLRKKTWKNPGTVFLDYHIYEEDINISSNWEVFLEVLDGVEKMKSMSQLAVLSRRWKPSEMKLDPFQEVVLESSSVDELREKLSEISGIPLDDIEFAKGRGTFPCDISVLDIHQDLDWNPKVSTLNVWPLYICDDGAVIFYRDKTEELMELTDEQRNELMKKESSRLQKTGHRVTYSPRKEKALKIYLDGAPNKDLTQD
Method in brief: as §1

[4] = target: T3, USP48 (UniProt Q86UV5)
T3 sequence (whole entry): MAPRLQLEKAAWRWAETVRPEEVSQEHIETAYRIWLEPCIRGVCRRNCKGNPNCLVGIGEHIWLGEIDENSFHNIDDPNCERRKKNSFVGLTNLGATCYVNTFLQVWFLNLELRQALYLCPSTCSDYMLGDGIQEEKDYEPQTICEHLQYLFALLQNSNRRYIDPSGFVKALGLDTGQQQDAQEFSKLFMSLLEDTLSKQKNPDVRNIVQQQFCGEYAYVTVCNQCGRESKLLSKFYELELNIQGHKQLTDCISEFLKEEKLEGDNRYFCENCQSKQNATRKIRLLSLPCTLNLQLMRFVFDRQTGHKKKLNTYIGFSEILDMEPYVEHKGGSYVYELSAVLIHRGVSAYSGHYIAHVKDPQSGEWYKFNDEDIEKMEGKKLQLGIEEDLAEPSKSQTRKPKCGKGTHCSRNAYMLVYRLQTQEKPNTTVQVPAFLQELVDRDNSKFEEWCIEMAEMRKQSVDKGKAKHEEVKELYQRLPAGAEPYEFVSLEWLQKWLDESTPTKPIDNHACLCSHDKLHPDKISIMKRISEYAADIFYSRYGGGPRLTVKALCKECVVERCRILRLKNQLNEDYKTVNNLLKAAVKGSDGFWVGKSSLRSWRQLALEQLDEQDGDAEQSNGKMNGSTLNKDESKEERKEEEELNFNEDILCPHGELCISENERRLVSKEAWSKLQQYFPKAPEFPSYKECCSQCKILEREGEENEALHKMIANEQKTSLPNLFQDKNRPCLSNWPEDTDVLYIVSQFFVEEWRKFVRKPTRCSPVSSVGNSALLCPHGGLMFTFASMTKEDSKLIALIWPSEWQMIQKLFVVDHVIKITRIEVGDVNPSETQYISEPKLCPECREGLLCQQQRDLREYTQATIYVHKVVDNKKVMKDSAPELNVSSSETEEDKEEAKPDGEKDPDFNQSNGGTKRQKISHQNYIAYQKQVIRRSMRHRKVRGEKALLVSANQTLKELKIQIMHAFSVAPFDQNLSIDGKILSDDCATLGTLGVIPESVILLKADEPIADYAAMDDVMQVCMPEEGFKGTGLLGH
Method in brief: as §1

[5] = target: T4, USP5 (UniProt P45974)
T4 sequence (whole entry): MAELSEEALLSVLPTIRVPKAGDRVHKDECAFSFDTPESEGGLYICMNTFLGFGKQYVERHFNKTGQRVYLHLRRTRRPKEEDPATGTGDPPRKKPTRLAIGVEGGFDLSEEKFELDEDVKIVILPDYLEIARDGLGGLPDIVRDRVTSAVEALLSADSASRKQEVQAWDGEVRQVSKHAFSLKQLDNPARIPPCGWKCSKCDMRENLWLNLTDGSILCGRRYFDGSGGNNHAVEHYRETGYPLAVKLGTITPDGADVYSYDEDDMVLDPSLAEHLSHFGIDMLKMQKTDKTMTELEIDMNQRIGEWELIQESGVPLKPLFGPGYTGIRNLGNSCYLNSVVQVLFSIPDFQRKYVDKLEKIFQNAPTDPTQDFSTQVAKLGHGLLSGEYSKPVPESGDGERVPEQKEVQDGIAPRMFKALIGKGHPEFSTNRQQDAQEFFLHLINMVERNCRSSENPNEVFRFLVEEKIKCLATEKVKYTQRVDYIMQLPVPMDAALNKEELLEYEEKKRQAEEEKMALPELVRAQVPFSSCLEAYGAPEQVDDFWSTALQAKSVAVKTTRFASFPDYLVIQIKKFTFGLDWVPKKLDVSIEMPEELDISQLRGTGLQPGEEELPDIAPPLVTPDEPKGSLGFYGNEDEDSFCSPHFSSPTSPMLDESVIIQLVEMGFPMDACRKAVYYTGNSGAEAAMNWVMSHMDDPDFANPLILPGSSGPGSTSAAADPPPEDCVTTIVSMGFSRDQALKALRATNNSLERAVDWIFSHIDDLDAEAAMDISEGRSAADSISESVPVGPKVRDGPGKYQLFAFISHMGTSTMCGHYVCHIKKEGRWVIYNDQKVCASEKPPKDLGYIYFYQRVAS
Method in brief: as §1

[6] = target: USP54 (UniProt Q70EL1)
Method in brief: as §1

[7] = target: USP7 (UniProt Q93009)
Method in brief: as §1

[8] = target: T5, USP8 (UniProt P40818)
T5 sequence (whole entry): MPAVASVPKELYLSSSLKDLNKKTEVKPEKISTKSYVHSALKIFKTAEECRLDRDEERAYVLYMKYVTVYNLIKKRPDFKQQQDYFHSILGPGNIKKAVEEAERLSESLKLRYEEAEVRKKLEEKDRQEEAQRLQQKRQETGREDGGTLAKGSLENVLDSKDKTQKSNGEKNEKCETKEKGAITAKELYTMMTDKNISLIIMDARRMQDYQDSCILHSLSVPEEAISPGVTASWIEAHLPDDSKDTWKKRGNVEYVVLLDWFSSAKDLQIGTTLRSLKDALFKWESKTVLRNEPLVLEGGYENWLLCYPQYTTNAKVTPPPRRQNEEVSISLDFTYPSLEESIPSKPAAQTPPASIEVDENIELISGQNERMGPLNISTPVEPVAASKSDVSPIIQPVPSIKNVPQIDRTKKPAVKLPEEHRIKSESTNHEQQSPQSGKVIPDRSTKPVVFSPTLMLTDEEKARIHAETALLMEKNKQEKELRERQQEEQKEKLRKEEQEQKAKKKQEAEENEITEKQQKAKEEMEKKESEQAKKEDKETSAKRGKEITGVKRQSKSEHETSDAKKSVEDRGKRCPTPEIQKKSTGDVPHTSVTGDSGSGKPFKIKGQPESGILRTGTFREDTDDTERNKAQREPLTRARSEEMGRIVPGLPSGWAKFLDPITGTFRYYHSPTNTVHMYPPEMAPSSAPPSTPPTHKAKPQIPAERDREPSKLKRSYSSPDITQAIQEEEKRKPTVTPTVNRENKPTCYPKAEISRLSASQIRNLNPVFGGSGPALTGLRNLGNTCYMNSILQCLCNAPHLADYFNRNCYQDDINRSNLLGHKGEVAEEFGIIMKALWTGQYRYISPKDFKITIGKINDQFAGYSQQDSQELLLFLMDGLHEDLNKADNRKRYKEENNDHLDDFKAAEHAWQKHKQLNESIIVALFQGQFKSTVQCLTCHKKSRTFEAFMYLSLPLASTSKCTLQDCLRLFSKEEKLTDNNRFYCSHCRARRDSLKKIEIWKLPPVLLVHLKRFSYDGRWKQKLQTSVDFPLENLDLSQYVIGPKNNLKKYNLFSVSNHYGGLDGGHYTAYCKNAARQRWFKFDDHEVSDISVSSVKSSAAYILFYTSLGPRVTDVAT
Method in brief: as §1

[9] = target: USP9X (UniProt Q93008)
Method in brief: as §1

[10] = target: UniProt O00487
Method in brief: as §1

Measured: log2 ratio of Biotin-Ahx-Ub-VS probe labelling

USP9X, sequence (Q93008 whole entry): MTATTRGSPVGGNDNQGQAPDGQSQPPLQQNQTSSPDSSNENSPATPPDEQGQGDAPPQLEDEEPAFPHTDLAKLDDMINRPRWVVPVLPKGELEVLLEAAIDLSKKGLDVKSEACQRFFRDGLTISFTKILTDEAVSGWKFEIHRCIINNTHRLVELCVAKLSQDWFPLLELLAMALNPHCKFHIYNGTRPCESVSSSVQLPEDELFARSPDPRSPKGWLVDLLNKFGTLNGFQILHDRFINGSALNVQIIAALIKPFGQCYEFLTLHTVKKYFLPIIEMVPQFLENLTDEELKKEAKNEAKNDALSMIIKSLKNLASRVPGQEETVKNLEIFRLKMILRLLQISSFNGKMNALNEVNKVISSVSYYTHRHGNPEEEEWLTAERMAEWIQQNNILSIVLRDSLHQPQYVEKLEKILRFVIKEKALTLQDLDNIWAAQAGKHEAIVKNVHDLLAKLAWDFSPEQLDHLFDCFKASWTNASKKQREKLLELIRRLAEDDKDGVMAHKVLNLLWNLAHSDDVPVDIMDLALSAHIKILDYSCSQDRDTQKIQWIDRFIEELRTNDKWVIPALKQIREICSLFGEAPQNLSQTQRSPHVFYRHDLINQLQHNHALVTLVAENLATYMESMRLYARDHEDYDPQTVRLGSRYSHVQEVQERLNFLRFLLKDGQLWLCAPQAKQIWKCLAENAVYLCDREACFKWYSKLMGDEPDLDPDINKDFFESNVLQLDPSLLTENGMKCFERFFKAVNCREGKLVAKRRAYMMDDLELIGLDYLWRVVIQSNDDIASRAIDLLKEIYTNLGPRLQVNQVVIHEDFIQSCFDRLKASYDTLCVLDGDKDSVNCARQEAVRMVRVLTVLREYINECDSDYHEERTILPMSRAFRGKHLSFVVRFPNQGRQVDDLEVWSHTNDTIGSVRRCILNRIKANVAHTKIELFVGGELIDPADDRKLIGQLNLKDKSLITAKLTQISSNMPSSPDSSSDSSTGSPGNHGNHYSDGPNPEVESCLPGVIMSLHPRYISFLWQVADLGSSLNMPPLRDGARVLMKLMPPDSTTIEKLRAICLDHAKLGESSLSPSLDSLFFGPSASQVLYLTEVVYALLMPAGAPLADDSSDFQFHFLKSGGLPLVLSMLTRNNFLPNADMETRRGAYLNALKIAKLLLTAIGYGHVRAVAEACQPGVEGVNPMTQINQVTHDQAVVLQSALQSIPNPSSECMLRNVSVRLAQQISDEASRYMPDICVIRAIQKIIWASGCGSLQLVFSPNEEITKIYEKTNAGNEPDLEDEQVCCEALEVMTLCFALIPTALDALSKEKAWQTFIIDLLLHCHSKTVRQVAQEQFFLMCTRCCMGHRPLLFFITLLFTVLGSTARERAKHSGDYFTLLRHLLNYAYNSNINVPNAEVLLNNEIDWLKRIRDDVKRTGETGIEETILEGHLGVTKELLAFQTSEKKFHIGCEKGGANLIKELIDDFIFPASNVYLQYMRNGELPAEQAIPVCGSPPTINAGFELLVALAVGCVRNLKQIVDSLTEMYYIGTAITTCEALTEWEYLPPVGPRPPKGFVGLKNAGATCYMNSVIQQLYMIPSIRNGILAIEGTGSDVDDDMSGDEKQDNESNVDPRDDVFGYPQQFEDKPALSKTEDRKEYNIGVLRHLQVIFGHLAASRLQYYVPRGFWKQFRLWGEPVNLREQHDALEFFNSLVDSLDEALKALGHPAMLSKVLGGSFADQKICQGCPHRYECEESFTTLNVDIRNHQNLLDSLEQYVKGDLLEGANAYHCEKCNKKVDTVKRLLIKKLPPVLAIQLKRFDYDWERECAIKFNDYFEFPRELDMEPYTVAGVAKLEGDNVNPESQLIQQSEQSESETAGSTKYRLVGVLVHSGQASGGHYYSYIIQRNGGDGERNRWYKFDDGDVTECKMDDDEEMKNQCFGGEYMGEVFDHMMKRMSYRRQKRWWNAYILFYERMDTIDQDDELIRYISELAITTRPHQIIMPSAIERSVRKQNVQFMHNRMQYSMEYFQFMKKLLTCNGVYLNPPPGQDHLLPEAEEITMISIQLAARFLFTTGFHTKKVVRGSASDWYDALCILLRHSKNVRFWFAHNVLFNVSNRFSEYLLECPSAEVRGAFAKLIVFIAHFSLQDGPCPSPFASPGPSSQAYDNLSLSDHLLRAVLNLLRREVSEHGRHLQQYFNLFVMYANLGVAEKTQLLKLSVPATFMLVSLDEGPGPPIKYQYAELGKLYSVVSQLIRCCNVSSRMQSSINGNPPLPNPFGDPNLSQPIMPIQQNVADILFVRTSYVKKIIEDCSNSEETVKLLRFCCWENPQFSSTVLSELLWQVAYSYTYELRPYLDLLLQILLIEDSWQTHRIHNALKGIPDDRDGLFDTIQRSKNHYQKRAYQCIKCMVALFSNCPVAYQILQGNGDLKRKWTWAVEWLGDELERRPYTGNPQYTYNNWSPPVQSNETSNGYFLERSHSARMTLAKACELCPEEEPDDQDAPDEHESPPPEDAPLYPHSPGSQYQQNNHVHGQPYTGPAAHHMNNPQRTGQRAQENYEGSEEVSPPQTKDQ
UniProt O00487, sequence (O00487 whole entry): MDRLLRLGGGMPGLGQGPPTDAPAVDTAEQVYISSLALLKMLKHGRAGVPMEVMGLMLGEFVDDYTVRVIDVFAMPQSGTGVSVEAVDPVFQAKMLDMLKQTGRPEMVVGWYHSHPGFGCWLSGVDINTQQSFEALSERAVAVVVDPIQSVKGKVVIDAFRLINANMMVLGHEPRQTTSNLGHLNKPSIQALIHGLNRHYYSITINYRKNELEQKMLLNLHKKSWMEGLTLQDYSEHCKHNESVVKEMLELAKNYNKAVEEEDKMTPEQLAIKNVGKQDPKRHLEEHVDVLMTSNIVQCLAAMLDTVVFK
USP7, sequence (Q93009 whole entry, looked up): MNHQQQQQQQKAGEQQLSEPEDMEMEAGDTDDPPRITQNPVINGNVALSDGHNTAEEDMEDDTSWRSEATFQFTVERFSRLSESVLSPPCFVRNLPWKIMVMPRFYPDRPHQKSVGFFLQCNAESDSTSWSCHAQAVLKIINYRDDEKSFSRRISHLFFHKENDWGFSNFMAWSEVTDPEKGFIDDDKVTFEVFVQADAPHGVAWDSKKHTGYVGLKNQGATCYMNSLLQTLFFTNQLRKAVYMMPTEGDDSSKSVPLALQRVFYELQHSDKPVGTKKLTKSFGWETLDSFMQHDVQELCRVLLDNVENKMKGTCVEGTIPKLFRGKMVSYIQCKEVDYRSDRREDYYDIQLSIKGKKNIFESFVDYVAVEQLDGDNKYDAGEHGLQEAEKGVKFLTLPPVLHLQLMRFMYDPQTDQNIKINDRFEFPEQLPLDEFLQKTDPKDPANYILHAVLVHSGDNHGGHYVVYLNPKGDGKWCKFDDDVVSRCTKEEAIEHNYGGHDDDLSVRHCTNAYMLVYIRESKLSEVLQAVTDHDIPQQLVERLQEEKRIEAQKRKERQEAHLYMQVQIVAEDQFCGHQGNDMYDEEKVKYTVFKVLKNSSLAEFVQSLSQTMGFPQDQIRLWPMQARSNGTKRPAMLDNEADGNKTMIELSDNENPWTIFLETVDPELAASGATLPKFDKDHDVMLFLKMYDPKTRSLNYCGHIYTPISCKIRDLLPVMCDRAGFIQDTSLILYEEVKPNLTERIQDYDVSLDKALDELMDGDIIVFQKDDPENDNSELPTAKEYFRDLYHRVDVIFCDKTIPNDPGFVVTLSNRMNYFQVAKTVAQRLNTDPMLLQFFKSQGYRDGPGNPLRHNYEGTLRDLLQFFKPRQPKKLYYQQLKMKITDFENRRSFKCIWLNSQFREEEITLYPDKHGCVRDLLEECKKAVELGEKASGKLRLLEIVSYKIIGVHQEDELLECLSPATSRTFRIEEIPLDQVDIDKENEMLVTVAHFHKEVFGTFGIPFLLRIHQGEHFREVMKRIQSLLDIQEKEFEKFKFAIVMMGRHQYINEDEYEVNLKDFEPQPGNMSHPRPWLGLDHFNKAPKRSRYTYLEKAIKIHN
USP46, sequence (P62068 whole entry): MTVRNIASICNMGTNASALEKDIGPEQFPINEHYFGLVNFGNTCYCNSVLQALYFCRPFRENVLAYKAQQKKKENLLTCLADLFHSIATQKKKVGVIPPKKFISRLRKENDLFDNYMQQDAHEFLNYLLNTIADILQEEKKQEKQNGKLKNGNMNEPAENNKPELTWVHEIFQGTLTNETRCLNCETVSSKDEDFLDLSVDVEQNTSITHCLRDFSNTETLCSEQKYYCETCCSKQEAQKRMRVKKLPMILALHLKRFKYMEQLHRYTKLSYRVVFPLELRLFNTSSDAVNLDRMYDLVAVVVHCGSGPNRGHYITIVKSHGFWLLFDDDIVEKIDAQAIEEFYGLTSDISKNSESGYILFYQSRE

Cc1cccc(C(CNC(=O)CCl)N2CCOCC2)c1.Cl (stereo not given)
inactive: [1] -0.208 | [2] 0.086 | [3] 0.268 | [4] -0.106 | [5] -0.22 | [6] -0.0536 | [7] -0.244 | [8] -0.417 | [9] -0.0494 | [10] 0.181
